Source: PubChem BioAssay
MEX-5 binding – C. elegans MEX-5 TCR-2 RNA binding activity; Q9XUB2; 300,000 compounds, 0.38% hits; MEX-5/FITC-TCR2 RNA binding, fluorescence polarization; stronger effect = lower value; activity score (negative = inhibition of binding), % at 10 µM;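 active = inhibition past about -25% in most replicates, and total fluorescence under double the plate's negative control median, limit read from the data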;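 also: 0% = DMSO and -100% = 5 µM competing unlabeled TCR2 RNA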
GLD-1 RNA inh – GLD-1-TGE RNA interaction inhibition (C. elegans) | purified GLD-1 + fluorescein TGE RNA, fluorescence polarization | inhibition, % at 5.96 µM | 320,000 compounds, 0.44% hits | AID 2280;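 active = percent inhibition above a per-plate cutoff, the plate mean of test compounds plus 3 SD, cut at about 30% in these data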;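 also: 0% = DMSO wells with GLD-1 and probe and 100% = wells lacking GLD-1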
Target sequence (Q17339 whole entry, looked up): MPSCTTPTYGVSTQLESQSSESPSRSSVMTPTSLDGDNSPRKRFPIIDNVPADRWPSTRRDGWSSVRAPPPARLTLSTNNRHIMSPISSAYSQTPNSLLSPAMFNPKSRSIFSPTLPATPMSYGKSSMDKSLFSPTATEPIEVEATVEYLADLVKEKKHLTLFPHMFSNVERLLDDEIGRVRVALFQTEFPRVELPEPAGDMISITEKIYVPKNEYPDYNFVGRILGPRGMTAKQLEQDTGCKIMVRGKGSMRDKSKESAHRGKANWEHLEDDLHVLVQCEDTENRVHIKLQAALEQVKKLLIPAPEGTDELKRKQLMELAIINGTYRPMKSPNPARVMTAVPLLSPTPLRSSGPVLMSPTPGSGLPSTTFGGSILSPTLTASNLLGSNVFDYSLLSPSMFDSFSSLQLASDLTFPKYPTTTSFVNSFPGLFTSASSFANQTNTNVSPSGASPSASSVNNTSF
IDE inh – cellular human IDE inhibition | inhibition, % at 5.59 µM | 320,000 compounds, 0.41% hits | P14735 | HEK cells, FAbetaB cleavage, fluorescence polarization | AID 434962;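 active = percent inhibition above the average of all tested compounds plus 3 SD, set per screening campaign, cut at about 16% in these data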;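 also: IDE supplied by intact live HEK cells; FP after avidin binding of uncleaved biotin substrate so inhibition keeps polarization high; 0% = DMSO wells and 100% = 60 µM reference IDE inhibitor Ii1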
MCL1 BIM primary – MCL1-BIM-BH3 interaction inhibition (human) | Q07820 | GST-MCL1 / FITC-Bim-BH3 fluorescence polarization | inhibition, % at 10.9 µM | 320,000 compounds, 0.68% hits;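 active = inhibition above the mean inhibition of all tested compounds plus 3 SD, set per campaign, cut at about 40% in these data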;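 also: 0% = DMSO wells and 100% = unlabeled Bim-BH3 peptide control; higher means more loss of mP so more displacement of Bim peptide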
BCLXL inh – inhibitors of human Bcl-xL | Q07817 | GST-Bcl-xL / FITC-Bim BH3 peptide fluorescence polarization | inhibition, % at 10.9 µM | 320,000 compounds, 0.7% hits;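 active = inhibition above the mean of all tested compounds plus 3 SD, cutoff set per campaign, cut at about 30% in these data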;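 also: 0% = DMSO wells and 100% = unlabeled Bim-BH3 peptide competitor; inhibitors lower millipolarization by displacing the labeled peptide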
Target sequence (Q07817 whole entry, looked up): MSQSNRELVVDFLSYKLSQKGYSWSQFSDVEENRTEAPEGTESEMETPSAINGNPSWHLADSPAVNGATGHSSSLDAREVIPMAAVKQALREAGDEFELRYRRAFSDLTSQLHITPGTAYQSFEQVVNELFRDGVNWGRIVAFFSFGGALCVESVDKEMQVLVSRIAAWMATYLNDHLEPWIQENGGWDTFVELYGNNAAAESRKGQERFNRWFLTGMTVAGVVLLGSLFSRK
IDE cell activ – IDE (human) activation, cell-based; AID 493087; P14735; HEK cells, FAbeta-B cleavage, fluorescence polarization; 0% vehicle, 100% cell-free pure enzyme wells; 340,000 compounds, 0.073% hits; activation, % at 5.96 µM;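 active = activation above the mean of all tested compounds plus 3 SD, set per screening campaign, cut at about 17% in these data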
Bcl-xL conf – counter-screen for MCL1 inhibitors: confirmation of human Bcl-xL inhibitors; shares compounds with MCL1 BIM primary; GST-Bcl-xL / FITC-Bim BH3 peptide FP binding; inhibition, % at 10.9 µM; 1,700 compounds, 54% hits;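 active = inhibition above a cutoff equal to the mean inhibition of all tested compounds plus 3 SD, cut at about 30% in these data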;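 also: 0% = DMSO wells and 100% = unlabeled Bim BH3 control peptide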
MCL1 inh confirm – confirmation of human MCL1 and BIM-BH3 interaction inhibitors. inhibition, % at 10.9 µM. shares compounds with MCL1 BIM primary. AID 2168. 1,700 compounds, 61% hits. GST-MCL1 / FITC-Bim-BH3 fluorescence polarization;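 active = inhibition above the average of all tested compounds plus 3 SD, cut at about 40% in these data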;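 also: 0% = DMSO wells and 100% = unlabeled Bim-BH3 control peptide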
The depositor's hits bear a star; u = inconclusive; x = no result given. Sampled rows, rich in hits. Any-hit rate of the full collection: about 1.5%.

SMILES | MEX-5 binding | GLD-1 RNA inh | IDE inh | MCL1 BIM primary | BCLXL inh | IDE cell activ | Bcl-xL conf | MCL1 inh confirm
COc1ccc(Nc2ncc3c(n2)CC(c2ccc(C)cc2)CC3=O)cc1 (stereo not given) | -2 | 3 | -3 | 7 | 6 | 2 | x | x
Cc1ccc(/C=C/C(=O)Nc2cccc3cccnc23)o1 | -7 | 68* | 0 | 84* | 78* | -3 | 32* | 40*
CCN(CC(=O)Nc1c(F)cccc1F)C(=O)/C=C/c1ccc2ccccc2n1 | -1 | 0 | -1 | 86* | 32* | 5 | 21 | 90*
CCc1ccc[n+](-c2[nH]c(=O)sc2/C=N/NC([S-])=Nc2ccccc2)c1 | -55* | 108* | 1 | 144* | 122* | -3 | 154* | 185*
Cn1cc(C(=O)N/N=C/c2c(O)ccc3ccccc23)ccc1=O | -3 | -75 | 15 | -2 | 4 | -7 | x | x
Nn1c(-c2ccc(F)cc2)nc2ccccc2c1=O | 3 | -6 | 3 | 8 | 5 | 2 | x | x
Cc1ccc2[nH]c(=O)c(C3C(C#N)=C(N)Oc4c3ccc3cccnc43)cc2c1 (stereo not given) | 2 | -1 | 7 | 44* | 13 | -12 | 37* | 58*
O=c1cc(-c2ccc(O)c(O)c2)oc2c1ccc1ccccc12 | x | 3 | 8 | 45* | 4 | -4 | 18 | 45*
COc1ccc(-c2noc(CNC(=O)c3ccc4c(c3)OCO4)n2)cc1OC | -1 | 7 | 2 | 0 | 3 | -1 | x | x
Nc1ccc(O)c(-c2nc3ccccc3s2)c1 | -5 | 16 | 3 | 61* | 51* | 1 | 37* | 38
CCOC(=O)C1=C(C)Nc2ncnn2C1c1cc(Br)ccc1F (stereo not given) | -3 | 10 | 2 | 4 | -1 | 3 | x | x
O=C(O)c1ccccc1-c1ccc(/C=C/c2cc(C(F)(F)F)[nH]c(=O)n2)o1 | u | x | x | x | x | -16 | x | x
Cc1nc2nc(-c3ccc(Cl)cc3)cn2nc1C | -19 | -4 | 7 | -13 | 0 | 3 | x | x
CCCCOc1[nH]c2nc(-c3ccco3)n(Cc3ccco3)c(=N)c2c1C#N | -1 | 107* | 8 | 163* | 140* | -2 | 90* | 123*
CN1CCN(C(c2ccc(C(F)(F)F)cc2)c2cc(Cl)c3cccnc3c2O)CC1 (stereo not given) | -2 | -1 | -3 | 34 | 12 | x | x | x
Nc1nc(Cl)cc(NCCc2ccccc2)n1 | -3 | 3 | 0 | 9 | 3 | x | x | x
C=CCn1c(SCC(=O)c2ccc(O)c(O)c2)nnc1-c1ccccc1OC | -4 | 3 | -6 | 54* | 9 | 4 | 9 | 18
O=C1NC(=Nc2ccc(Cl)cc2)/C(=C/c2ccco2)S1 | -5 | 5 | -6 | 90* | 59* | -7 | 38* | 75*
CCn1c(SCC(=O)N/N=C/C=C\c2ccco2)nc2ccccc21 | 1 | -2 | 3 | 48* | 15 | -1 | 17 | 34
CCOc1ccccc1CNC(=O)Cn1ccc2cc(S(=O)(=O)N3CCC(C)CC3)ccc21 | 2 | 1 | -2 | -2 | 5 | 0 | x | x
CC1(C)Oc2ccc(C(=O)NC3CCCC3)cc2N(CC(=O)NC2CCCCC2)C1=O | -3 | 6 | 2 | 54* | 4 | -1 | 25 | 34
COc1cc2cncc(Cc3ccc(Cl)cc3)c2cc1OC | x | 3 | 9 | 1 | 6 | 3 | x | x
COC/C=C/C1=CC2=CC(=O)C(C)(OC(=O)c3cnc4ccccc4n3)C(=O)C2=CN1CCc1c[nH]c2ccccc12 (stereo not given) | -12 | 10 | -1 | 29 | 11 | x | x | x
Cc1nc2nc(-c3cccs3)cn2nc1C | -11 | 72* | 0 | 113* | 106* | 1 | 100* | 127*
O=C1SC(SCc2ccccc2)=N/C1=C\c1ccco1 | 0 | 6 | 1 | 43* | 20 | -10 | 8 | 16
SMILES | MEX-5 binding | GLD-1 RNA inh | IDE inh | MCL1 BIM primary | BCLXL inh | IDE cell activ | Bcl-xL conf | MCL1 inh confirm
COc1ccc(C(=O)N/N=C(\C)c2ccc3c(c2)C2C=CCC2C(c2ccccc2)N3)cc1 (stereo not given) | x | -1 | 6 | 56* | 30 | 7 | 5 | -1
COc1ccc(/C=N/Nc2nc3ccccc3s2)cc1O | -1 | x | x | x | x | 6 | x | x
CCn1c(C)cc(C=C2C(=O)c3ccccc3C2=O)c1C | -8 | x | x | x | x | -2 | x | x
C=CCn1c(SCC(=O)c2ccc(O)c(O)c2)nnc1-c1cccnc1 | -3 | 4 | 5 | 41* | 9 | 3 | 12 | 47*
CSCCC(NC(=O)COc1ccccc1)C(=O)N1CC(C)OC(C)C1 (stereo not given) | x | -3 | -6 | -3 | 0 | 3 | x | x
CCOC(=O)c1cc(-c2ccc(/C=C3/C(=O)NC(=O)C(C#N)=C3C)o2)ccc1Cl | -6 | 42* | 10 | 121* | 85* | -2 | 105* | 150*
Cc1c(C(=O)c2ccc(F)cc2F)c2ccccn2c1CCC#N | -1 | 90* | 7 | 117* | 100* | -1 | 5 | 6
O=C1C(Cl)=C(N2CCCCC2)C(=O)C(Cl)=C1c1cnc(N2CCCCC2)s1 | -4 | x | x | x | x | 2 | x | x
c1coc(-c2nnc(-c3ccco3)nn2)c1 | -59* | 8 | -4 | 75* | 43* | 2 | 39* | 68*
Cc1cccn2c(=O)c(C=C(C#N)C#N)c(N3CCN(C)CC3)nc12 | -10 | 25 | -1 | 53* | 58* | 6 | 12 | 18
CCCCn1c(/N=C/c2c[nH]c3ccccc23)nc2ccccc21 | -5 | 2 | -2 | 3 | 4 | 3 | x | x
O=C(Nc1ccccc1)c1csc(-c2ccccc2)n1 | -1 | 4 | 0 | 0 | 4 | 2 | x | x
COc1ccccc1NS(=O)(=O)c1ccc(C(=O)N2CC(C)OC(C)C2)cc1 (stereo not given) | x | 1 | -3 | 0 | 0 | 7 | x | x
COc1ccc(C2C(C(=O)/C=C/c3ccco3)=C(O)C(=O)N2CCN2CCOCC2)cc1 (stereo not given) | -3 | 9 | 5 | 21 | 23 | 7 | x | x
Cc1ccc(NC(=O)CCCn2c(=S)[nH]c3ccsc3c2=O)cc1C | -2 | 4 | -2 | -2 | 1 | -5 | x | x
